Test results: PubChem BioAssay AID651828 (ICCB-Longwood Screening Facility, Harvard Medical School, 2012)
About 25 (0.1%) of roughly 20,000 compounds were called active. Many of the other results were omitted from the sample, so actives are more common in it than they were. Values without a mark were called inactive. Rule as the data show it: active = % bound below about 75%; inactive = the rest.

molecular target: Nucleoprotein (Rift valley fever virus (strain ZH-548 M12)) (UniProt P21700); experiment: inhibitors of RVFV nucleoprotein–RNA binding, primary screen, biochemical, fluorescence polarization (AID 651828); details: RVFV N-RNA binding, stronger effect = lower value, concentration not given here
Sequence (P21700 whole entry, looked up): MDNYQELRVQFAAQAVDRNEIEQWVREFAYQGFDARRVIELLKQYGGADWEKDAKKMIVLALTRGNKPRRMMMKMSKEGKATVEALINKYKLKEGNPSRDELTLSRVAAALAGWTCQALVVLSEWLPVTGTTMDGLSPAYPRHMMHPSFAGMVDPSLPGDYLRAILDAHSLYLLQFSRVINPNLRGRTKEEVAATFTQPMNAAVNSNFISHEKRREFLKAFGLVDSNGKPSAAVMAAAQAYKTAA

Point of comparison: `COc1cc(/C=C2/C(=N)N3N=C(c4ccccc4C)SC3=NC2=O)ccc1OC(=O)c1ccco1`, % bound 91.3%. Against it:
- CSC(=S)Nc1ccc(C)cc1 — higher, 92%
- CCN(CC)CCN1C(=O)C(O)=C(C(=O)/C=C/c2ccco2)C1c1ccc(OC)cc1 (centres undefined) — higher, 97.9%
- CC(Cn1cnc2ccccc21)C(=O)N/N=C/c1ccccc1 (centres undefined) — higher, 98.5%
- CC(C)NS(=O)(=O)c1ccc(NC(=O)C2CCCCC2)cc1 — higher, 98%
- NS(=O)(=O)c1ccc(NS(=O)(=O)/C=C/c2ccccc2)cc1 — lower, 80.7%
- O=C(c1cccc(N2C(=O)c3ccccc3C2=O)c1)N1CCOCC1 — higher, 95%
- CCCCN=Cc1c(O)n(-c2ccc(Cl)cc2)c(=O)[nH]c1=O — lower, 85.2%
- O=C(CSc1ccc(-c2ccccc2)nn1)NCC1CCCO1 (centres undefined) — the same, 91.3%
- O=C(CC1CCCC1)NCc1cn2ccsc2n1 — higher, 97.9%
- Cc1cccc(NC(=O)c2ccccc2-c2nc(-c3ccccc3)no2)c1 — lower, 89.8%
- O=C(CC12CC3CC(CC(C3)C1)C2)Nc1ccc(N2CCN(C(=O)c3ccco3)CC2)cc1 — lower, 89.8%
- O=C(Nc1ccccn1)c1cc2c(s1)CCCC2 — higher, 94.3%
- COC(=O)Nc1ccc(S(=O)(=O)Nc2cc(OC)nc(OC)n2)cc1 — higher, 95.6%
- COc1ccc(C2CC(=O)c3cnc(NCCN4CCOCC4)nc3C2)cc1 (centres undefined) — lower, 89.7%
- COC(=O)c1ccc(COc2ccc3c(oc(=O)c4cc(OC)ccc43)c2C)o1 — lower, 87.4%
- CCOC(=O)c1ccc(CC(=O)c2cc(CC)c(O)cc2O)o1 — higher, 105%
- CN1CCC(N(C)C(=O)Nc2c[nH]c3ccccc23)CC1 — higher, 96.9%
- CCc1c(O)nc(SCc2ccccc2)n(C2CCCCC2)c1=O — higher, 92.2%
- Cc1cc(Cl)ccc1NNC(=O)c1snnc1C — higher, 109%
- Cc1cc(=O)[nH]c(Nc2ccc(O)cc2)n1 — higher, 96.9%
- CSc1n[nH]c(N)c1-c1ccccn1 — higher, 93.7%
- CP(=O)(O)CN1CCN(CP(C)(=O)O)CC1 — higher, 93%
- CCNC(=O)N1c2ccccc2Sc2ccccc21 — higher, 93.8%
- CN(C)S(=O)(=O)c1ccc(C(=O)Nc2nnc(C3CC3)o2)cc1 — higher, 107%
- Cc1ccc(-c2nn3c(C)nnc3c3ccccc23)cc1S(=O)(=O)N1CCCC1 — higher, 93.1%
- COc1ccc(CCNC(=O)Nc2ccccc2C)cc1OC — higher, 91.4%
- O=C(O)c1cc(N=Cc2ccccc2)ccc1O — higher, 108%
- CC(Sc1nnc(-c2c[nH]c3ccccc23)n1C)c1ccccc1 (centres undefined) — higher, 96.8%
- FC(F)(F)COc1ccc(-c2n[nH]c(=S)o2)cn1 — higher, 92.8%
- COc1cccc(CNc2ccc3c(c2)ncn3C)c1 — higher, 107%
- Cc1nc(SCC#N)c2c3c(sc2n1)CCCC3 — higher, 103%
- O=C(CC(C(=O)O)n1cccn1)c1ccc(Br)cc1 (centres undefined) — higher, 98.3%
- COCC(=O)N1CCN(c2ccccn2)CC1 — lower, 87.2%
- O=S(=O)(NNc1ncnc2sccc12)c1ccc(Cl)cc1 — higher, 97.8%
- O=C(CN1CCSCC1)N/N=C/c1ccc(Br)cc1 — higher, 101%
- C=CCN(CC=C)C(=O)c1ccc(N2C(=O)CCC2=O)cc1 — higher, 95.1%
- CCC(C)NC(=S)NC1CCCCC1 (centres undefined) — higher, 112%
- CC(C)(C)c1ccc(CSc2nc3c(c(=O)[nH]2)CCC3)cc1 — lower, 91%
- CN(C(=O)c1cc2cccnc2n(C)c1=O)c1ccccc1 — higher, 93.7%
- O=C(CCc1ccccc1)NNc1ccc(F)cc1 — higher, 104%
- Cc1[nH]nc2c1C1C(C2)C1(C)C (centres undefined) — higher, 96.4%
- C=CCn1c(O)c(N=N)c2ccccc21 — higher, 97.3%
- CC1CCCCN1S(=O)(=O)CCNC(=O)c1ccccc1 (centres undefined) — lower, 89.1%
- CC(C)n1c(-c2ccncc2)n[nH]c1=S — higher, 98.6%
- CN(C)C(=O)c1cc(Br)ccc1Cl — higher, 99.9%
- Cc1onc(-c2ccccc2Cl)c1C(=O)N(Cc1nc(-c2ccccc2)no1)C(C)C — lower, 89%
- CC(C)CCn1c(CO)cnc1S(=O)(=O)C(C)C — lower, 86.9%
- O=C(c1ccc(Br)o1)n1cnc2ccccc21 — higher, 104%
- CC(=O)Nn1nc2c(n1)C(=NNC(=O)c1ccccc1)c1nn(NC(C)=O)nc1C2=NNC(=O)c1ccccc1 — higher, 98.5%
- CNC(C)c1ccc(OC)c(OC)c1 (centres undefined) — lower, 91%
- CCN(CC)C(=O)/C=C/c1cccc2ccccc12 — higher, 101%
- Cc1cc(C)c2c(N)c(-c3n[nH]c(=S)n3C)sc2n1 — higher, 98.2%
- CNC(=O)O/N=C/c1nn(C)cc1Br — higher, 94.8%
- COc1ccc(Cl)cc1NC(=S)N1CCCCC1CO (centres undefined) — higher, 94.6%
- O=C(Nc1c[nH]c2ccccc12)NC1CCCC1 — higher, 94.2%
- COc1cc(CN2CCN3CCCC3C2C2CCCCC2)cc(OC)c1 (centres undefined) — higher, 107%
- CC12CN3CC(C)(CN(C1)C31C(=O)Nc3ccccc31)C2O (centres undefined) — higher, 103%
- O=c1cc(-c2ccccc2)nc(SCc2ccccn2)[nH]1 — higher, 93.4%
- Cn1c(=O)n(Cc2ccco2)c(=N)c2c3c(sc21)CCCC3 — higher, 106%
- Nn1c(Cc2ccccc2)nnc1SCC(=O)Nc1ccccc1F — higher, 91.9%
- COc1ccc(N=Nc2c(-c3ccc(OC)cc3)[nH]oc2=O)cc1 — lower, 75.1%
- CN(C)c1ccc(/C=C2\SC(=Nc3ccccc3)N(CCO)C2=O)cc1 — higher, 92.8%
- CS(=O)(=O)c1ccccc1C(=O)Nc1ccc2sccc2c1 — higher, 96%
- O=S(=O)(c1ccccc1)c1ccc(I)cc1 — higher, 96.7%
- C=CCc1ccc(OCC(=O)ONN)c(OC)c1 — higher, 104%
- COC(=O)c1sc(-c2cccs2)cc1NS(=O)(=O)c1cn(C)cn1 — higher, 98.3%
- Cc1c(Cl)cccc1NC(=O)CCn1cnc2ccccc2c1=O — lower, 81.8%
- Cc1cc(Oc2cc(C#N)c(C#N)cc2N2CCOCC2)cc(C)c1Cl — higher, 95.2%
